Measured values reported in PubChem BioAssay AID1963322 (National Center for Advancing Translational Sciences (NCATS), 2024).
Results filed as inconclusive are left out. Unmarked numbers belong to inactive results. The source made the active and inactive calls. The call rests on the fitted dose curve.

biological target: cAMP-dependent protein kinase catalytic subunit alpha (Homo sapiens) (UniProt P17612); assay: Protein Kinase A (PKA-HiBiT) SDR gain of signal screen; settings: PKA-HiBiT structural dynamics response (SDR), luminescence gain of signal; series mostly up to 32.9 µM; activity change, positive = signal gain: at the top concentration
Description: National Center for Advancing Translational Sciences (NCATS),
National Institute of Health (NIH), Maryland
Discovery and optimization of novel protein-binding ligands underlies many of the methods and applications of biology, drug discovery, clinical diagnostics, and environmental toxicology. Assays for detecting the interaction of, for example, a molecule with a macromolecular target also referred to here as the target of interest (TOI) is dependent on a compatible output technology. Depending on the nature and knowledge surrounding the TOI, whether a receptor, enzyme, regulatory subunit or scaffold, or a sequence-defined nucleic acid folded into a complex tertiary structure, assay strategies can vary widely.
Here we exploit ligand-biased changes in the structural dynamics of the target protein to control reporter alpha complementation allowing a non-competitive, non-functional, non-separation measure of ligand-target interaction.
Using a chemical library of >1,200 compounds enriched for scaffolds known to be associated with the inhibition of firefly luciferase (FLuc) activity (PubChem AIDs 2309) we first illustrate and compare the Structural Dynamics Response (SDR) assay vs. the standard functional FLuc enzyme assay (2). Secondly, we show the specificity and sensitivity of the SDR for the Abelson tyrosine kinase (ABL1) compared to the serine/threonine protein kinase A, using an enriched chemical library of 128 compounds selected, in part, for activity annotated with ABL1 kinase activity using the Pharos database (3).
(1) A. S. Dixon et al., NanoLuc Complementation Reporter Optimized for Accurate Measurement of Protein Interactions in Cells. ACS Chem Biol 11, 400-408 (2016).
Chemistry & Biology, 19, 1060 - 1072 (2012).
(3) K. J. Kelleher et al., Pharos 2023: an integrated resource for the understudied human proteome. Nucleic Acids Res 51, D1405-D1416 (2023).
PROTOCOL TABLE (as described by Inglese J, Shamu CE and Guy RK. 2007)
SEQUENCE No. (e.g., 1, 2, 3, etc.); […] (e.g., C. elegans, Compounds, Incubation, Read, etc.); VALUE and DESCRIPTION.
1. Reagent. Dispense 4 uL PKA-N-HiBiT enzyme per well at a final enzyme concentration of 10 nM in buffer into columns 2-48 of four replicate Greiner 1536-well white,solid bottom high base, medium plates per assay. Dispense respective buffer without enzyme at 4 uL/well in column 1 of assay plates using BioRaptr 2.
2. Compounds. Library compounds added at 23 nL/well by pin transfer. DMSO neutral control and H-89 positive control added at 25 nL/well, transfer by Mosquito dispenser.
3. Incubation. Incubate enzyme and compounds at room temperature for 30 min, protect from light.
4. Reagent. (SDR assay) Add 3 uL/well of Nano-Glo HiBiT reagent (Promega) to assay plates.
5. Incubation. (SDR assay) Incubate enzyme solution HiBiT reagent at room temperature for 10 min, protected from light.
6. Detector. (SDR assay) Luminescence measured using CCD-based camera (ViewLux) with settings as follows: Exposure, 1 sec; Gain, High; Speed, Slow; Binning, 2X.

Compared with `Cc1[nH]c2ccccc2c1C1=C(NCCc2ccc(F)cc2)C(=O)N(C)C1=O`, `CSc1cccc(Nc2ncc3cc(-c4c(Cl)cccc4Cl)c(=O)n(C)c3n2)c1` is higher in “activity change, positive = signal gain” value: -30.9% for the first, -1.1% for the second.

First: COc1ccccc1-c1c[nH]c2ncc(-c3cncc(C(=O)N(C)C)c3)cc12
Second: CNC(=O)c1ccccc1Nc1nc(Nc2ccc(N3CCOCC3)cc2OC)ncc1Cl
The “activity change, positive = signal gain” value of the first is lower: 14.2% for the first, 19.9% for the second.

First: c1ccc(-c2oc3ncnc(NC[C@@H]4CCCO4)c3c2-c2ccccc2)cc1
Second: CNC(=O)c1ccccc1Sc1ccc2c(/C=C/c3ccccn3)n[nH]c2c1
The “activity change, positive = signal gain” value of the first is higher: 5.8% for the first, -5.73% for the second.

First: C[C@@H]1CN(CC(=O)Nc2ccc3c(c2)Cc2cccc(-c4cc(=O)cc(N5CCOCC5)o4)c2S3)C[C@H](C)O1
Second: Cc1ccc(NC(=O)c2ccc(CN3CCN(C)CC3)cc2)cc1Nc1nc(-c2cccnc2)cs1
The “activity change, positive = signal gain” value of the first is lower: -4.67% for the first, 5.21% for the second.

Going from `CN1CCN(CCCNc2ncc(Cl)c(-c3cc4c(C(=O)NC5CC5)cccc4s3)n2)CC1` to `O=C(c1cccc(Cl)c1F)N1CCN(Cc2cccc(Nc3nccs3)n2)CC1`, the “activity change, positive = signal gain” value falls from -4.3% to -14.8%.

Going from `Cn1cc(-c2cc3c(N4CCN(c5ncc([C@@](C)(N)c6ccc(F)cc6)cn5)CC4)ncnn3c2)cn1` to `Cc1ncc(NC(=O)c2ccc(CN3CCN(C)CC3)c(C(F)(F)F)c2)cc1Nc1nccc(-c2cccnc2)n1`, the “activity change, positive = signal gain” value falls from 11.1% to 8.51%.

Compared with `COc1cc(NC(=O)c2cccc(-n3cc(NC(=O)Nc4cccc(C)c4)cn3)c2)cc(OC)c1OC`, `Cc1cc(NC(=O)c2ccc(C)c(Nc3nccc(-c4cccnc4)n3)c2)cc(-n2cnc(C)c2)c1` is lower in “activity change, positive = signal gain” value: 1.34% for the first, -7.69% for the second.

First: Cc1ccc(C(=O)Nc2ccc(Oc3cc4cnn(C)c4cc3-c3cn[nH]c3)c(F)c2)c(=O)n1-c1ccc(F)cc1
Second: Cc1cn(-c2cccc(NC(=O)c3ccc(C)c(Nc4nccc(-c5cccnc5)n4)c3)c2)cn1
The “activity change, positive = signal gain” value of the first is higher: 8.3% for the first, -0.576% for the second.

First: Cc1cc(Nc2cc(N3CCN(C)CC3)nc(Sc3ccc(NC(=O)C4CC4)cc3)n2)n[nH]1
Second: Cc1ccc(C(=O)Nc2ccc(CN3CCN(C)CC3)c(C(F)(F)F)c2)cc1C#Cc1cnc2[nH]ncc2c1
The “activity change, positive = signal gain” value of the first is lower: -6.42% for the first, 7.29% for the second.

First: O=C(Nc1ccc(OC(F)(F)F)cc1)c1sccc1NCc1ccnc2ccccc12
Second: FC(F)(F)c1ccc(/C=C/c2nc(COc3ccc(CCCCn4ccnn4)cc3)co2)cc1
The “activity change, positive = signal gain” value of the first is higher: 10.2% for the first, 7.11% for the second.

First: CC(C)CCN1c2nc(Nc3cc(F)c(O)c(F)c3)ncc2N(C)C(=O)C1C (stereo not given)
Second: Cc1cc(F)ccc1-c1nc(NC(CO)CO)nc2c1ccc(=O)n2-c1c(F)cccc1F
The “activity change, positive = signal gain” value of the first is lower: -13.2% for the first, 4.46% for the second.

First: O=C(NOCC(O)CO)c1cc(Br)c(F)c(F)c1Nc1ccc(I)cc1F (stereo not given)
Second: O=C(NC1CCNCC1)c1[nH]ncc1NC(=O)c1c(Cl)cccc1Cl
The “activity change, positive = signal gain” value of the first is lower: -34.9% for the first, 1.69% for the second.

First: CC1(C)OCCn2c1nc1c(N3CCOCC3)nc(-c3cnc(N)nc3)nc12
Second: Nc1ncnc2c1c(-c1cnc3[nH]ccc3c1)nn2C1CCCC1
The “activity change, positive = signal gain” value of the first is lower: 4.3% for the first, 13.7% for the second.

Compared with `Cc1nc(NC(=O)N2CCC[C@H]2C(N)=O)sc1-c1ccnc(C(C)(C)C(F)(F)F)c1`, `CCn1nc(C2CCN(C(=O)CCO)CC2)nc1-c1cnc(N)c(-c2nnc(C(C)(C)C)o2)n1` is higher in “activity change, positive = signal gain” value: -0.666% for the first, 7.07% for the second.

First: CCN1/C(=C\C(C)=O)Sc2ccc(OC)cc21
Second: Cn1sc(=O)n(Cc2ccccc2)c1=O
The “activity change, positive = signal gain” value of the first is higher: 8.08% for the first, 0.648% for the second.

First: CO[C@@H](C(=O)N1Cc2[nH]nc(NC(=O)c3ccc(N4CCN(C)CC4)cc3)c2C1)c1ccccc1
Second: COc1cc2c(N3CCN(C(=O)Nc4ccc(OC(C)C)cc4)CC3)ncnc2cc1OCCCN1CCCCC1
The “activity change, positive = signal gain” value of the first is lower: 3.68% for the first, 7.07% for the second.

First: CN1CCN(CCOc2cc(OC3CCOCC3)c3c(Nc4c(Cl)ccc5c4OCO5)ncnc3c2)CC1
Second: COc1cc2c(Oc3ccc4[nH]c(C)cc4c3F)ncnc2cc1OCCCN1CCCC1
The “activity change, positive = signal gain” value of the first is lower: 5.07% for the first, 5.25% for the second.

`O=C(O)C1(Cc2cccc(Nc3nccs3)n2)CCC(Oc2cccc(Cl)c2F)CC1` (stereo not given) was tested, and the Potency was 14.5 µM (active).
In the case of `COc1cc(N2CCC(N3CCN(C)CC3)CC2)ccc1Nc1ncc(Cl)c(Nc2ccccc2P(C)(C)=O)n1`, the Potency is reported as 5.55 µM (active).
`Cn1cc(-c2[nH]c3cc(NC(=O)[C@H](N)C4CCCCC4)cc4c3c2C=NNC4=O)cn1` was tested, and the Potency was 0.6 µM (active).
For `CN(c1ncccc1CNc1nc(Nc2ccc3c(c2)CC(=O)N3)ncc1C(F)(F)F)S(C)(=O)=O`, the Potency was 4.41 µM (active).
`COc1cc(N2CCOCC2)ccc1Nc1ncc(Cl)c(Nc2ccccc2NS(C)(=O)=O)n1` was tested, and the Potency was 1.34 µM (active).

`c1ccc2c(-c3cnn4cc(-c5ccc(N6CCNCC6)cc5)cnc34)ccnc2c1` was tested, and the activity change, positive = signal gain was 6.14% [at 3.64 µM].
